In PubChem BioAssay AID1159580 (chemical genetic matrix, 2015):
“And” between values parts separate entries of the source, which are not always exact repeats. Identical values can stand only once. In all, about 5,500 compounds went through this assay and about 2,000 (36%) were called active. Roughly 18% stayed inconclusive and do not appear here. Rule as the data show it: active = normalized growth mostly below about 0.91 (no sharp cut-off); inconclusive = no clear call, values can overlap the other calls; inactive = mostly above about 0.92. The list shows a part of the results.

Test: chemical genetic growth profiling, strain panel (AID 1159580);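 also: tested at 20 µM; growth read once vehicle control cultures reached saturation at 30 °C; 1 = growth at the plate median or of vehicle wells; lower values mean less growth of the strain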
Details: growth OD

Measured: normalized growth

Cc1cc(N)c2ccccc2[n+]1CCCCCCCCCC[n+]1c(C)cc(N)c2ccccc21
active: S. cerevisiae deletion strains, locus YJL187C, strain SWE1, stronger effect = lower value 0.066 | S. cerevisiae deletion strains, locus YJR043C, strain POL32, stronger effect = lower value 0.0703 | S. cerevisiae deletion strains, locus YJR075W, strain HOC1, stronger effect = lower value 0.0707 and 0.0679 | S. cerevisiae deletion strains, locus YKL009W, strain mrt4, stronger effect = lower value 0.107 | S. cerevisiae deletion strains, locus YKL068W, stronger effect = lower value 0.0834 | S. cerevisiae deletion strains, locus YKL085W, strain MDH1 (second series), stronger effect = lower value 0.0842 | S. cerevisiae deletion strains, locus YKL085W, strain MDH1, stronger effect = lower value 0.0842 | S. cerevisiae deletion strains, locus YKL160W, strain elf1, stronger effect = lower value 0.0728 | S. cerevisiae deletion strains, locus YKL190W, strain CNB1, stronger effect = lower value 0.0496 | S. cerevisiae deletion strains, locus YKR001C, strain vps1, stronger effect = lower value 0.0684 | S. cerevisiae deletion strains, locus YKR026C, strain gcn3, stronger effect = lower value 0.0705 | S. cerevisiae deletion strains, locus YKR091W, strain srl3, stronger effect = lower value 0.0679 | S. cerevisiae deletion strains, locus YLL001W, strain dnm1, stronger effect = lower value 0.0644 | S. cerevisiae deletion strains, locus YLL026W, stronger effect = lower value 0.0616 | S. cerevisiae deletion strains, locus YLL041C, strain sdh2, stronger effect = lower value 0.0642 | S. cerevisiae deletion strains, locus YLR027C, strain aat2, stronger effect = lower value 0.0617 | S. cerevisiae deletion strains, locus YLR039C, strain RIC1, stronger effect = lower value 0.0806 | S. cerevisiae deletion strains, locus YLR058C, strain SHM2, stronger effect = lower value 0.0484 | S. cerevisiae deletion strains, locus YLR102C, strain apc9, stronger effect = lower value 0.0687 | S. cerevisiae deletion strains, locus YLR221C, strain rsa3, stronger effect = lower value 0.0648 | S. cerevisiae deletion strains, locus YLR258W, strain gsy2, stronger effect = lower value 0.0653 | S. cerevisiae deletion strains, locus YLR262C, strain YPT6 (second series), stronger effect = lower value 0.0835 | S. cerevisiae deletion strains, locus YLR262C, strain YPT6, stronger effect = lower value 0.107 | S. cerevisiae deletion strains, locus YLR268W, strain sec22, stronger effect = lower value 0.0712 | S. cerevisiae deletion strains, locus YLR320W, strain mms22, stronger effect = lower value 0.0855 | S. cerevisiae deletion strains, locus YLR330W, strain CHS5, stronger effect = lower value 0.0547 | S. cerevisiae deletion strains, locus YLR342W, strain FKS1 (second series), stronger effect = lower value 0.0723 | S. cerevisiae deletion strains, locus YLR342W, strain FKS1, stronger effect = lower value 0.0695 | S. cerevisiae deletion strains, locus YLR357W, strain rsc2, stronger effect = lower value 0.126 | S. cerevisiae deletion strains, locus YLR370C, strain arc18, stronger effect = lower value 0.0633 | S. cerevisiae deletion strains, locus YLR371W, strain rom2, stronger effect = lower value 0.0663 | S. cerevisiae deletion strains, locus YLR384C, strain iki3, stronger effect = lower value 0.0616 | S. cerevisiae deletion strains, locus YLR418C, strain cdc73, stronger effect = lower value 0.101 | S. cerevisiae deletion strains, locus YML016C, strain PPZ1, stronger effect = lower value 0.0475 | S. cerevisiae deletion strains, locus YML032C, strain rad52, stronger effect = lower value 0.0723 | S. cerevisiae deletion strains, locus YML120C, strain ndi1, stronger effect = lower value 0.0605 | S. cerevisiae deletion strains, locus YML124C, strain tub3, stronger effect = lower value 0.0637 | S. cerevisiae deletion strains, locus YMR058W, strain fet3, stronger effect = lower value 0.0627 | S. cerevisiae deletion strains, locus YMR078C, strain ctf18, stronger effect = lower value 0.0768 | S. cerevisiae deletion strains, locus YMR125W, strain sto1, stronger effect = lower value 0.0824 | S. cerevisiae deletion strains, locus YMR129W, stronger effect = lower value 0.069 | S. cerevisiae deletion strains, locus YMR205C, strain PFK2, stronger effect = lower value 0.0906 | S. cerevisiae deletion strains, locus YMR223W, strain ubp8, stronger effect = lower value 0.0681 | S. cerevisiae deletion strains, locus YMR231W, strain pep5, stronger effect = lower value 0.0782 | S. cerevisiae deletion strains, locus YMR263W, strain SAP30, stronger effect = lower value 0.0586 | S. cerevisiae deletion strains, locus YMR307W, strain GAS1, stronger effect = lower value 0.119 and 0.0541 | S. cerevisiae deletion strains, locus YNL067W, strain RPL9B, stronger effect = lower value 0.0529 | S. cerevisiae deletion strains, locus YNL071W, strain lat1, stronger effect = lower value 0.0636 | S. cerevisiae deletion strains, locus YNL128W, strain TEP1, stronger effect = lower value 0.0667 and 0.0791 | S. cerevisiae deletion strains, locus YNL153C, strain GIM3, stronger effect = lower value 0.0526 and 0.0904 | S. cerevisiae deletion strains, locus YNL175C, strain NOP13, stronger effect = lower value 0.0762 | S. cerevisiae deletion strains, locus YNL197C, strain WHI3, stronger effect = lower value 0.0722 | S. cerevisiae deletion strains, locus YNL209W, strain ssb2, stronger effect = lower value 0.0673 | S. cerevisiae deletion strains, locus YNL224C, strain SQS1, stronger effect = lower value 0.0723 | S. cerevisiae deletion strains, locus YNL233W, strain BNI4, stronger effect = lower value 0.0625 | S. cerevisiae deletion strains, locus YNL248C, strain rpa49, stronger effect = lower value 0.0815 | S. cerevisiae deletion strains, locus YNL250W, strain rad50, stronger effect = lower value 0.136 | S. cerevisiae deletion strains, locus YNL271C, strain bni1, stronger effect = lower value 0.0837 | S. cerevisiae deletion strains, locus YNL298W, strain CLA4, stronger effect = lower value 0.0752 | S. cerevisiae deletion strains, locus YNL307C, strain MCK1, stronger effect = lower value 0.0714 | S. cerevisiae deletion strains, locus YNL322C, strain KRE1 (second series), stronger effect = lower value 0.0698 | S. cerevisiae deletion strains, locus YNL322C, strain KRE1, stronger effect = lower value 0.0558 | S. cerevisiae deletion strains, locus YNR049C, strain mso1, stronger effect = lower value 0.0605 | S. cerevisiae deletion strains, locus YNR052C, strain pop2, stronger effect = lower value 0.0672 | S. cerevisiae deletion strains, locus YOL006C, strain TOP1, stronger effect = lower value 0.11 | S. cerevisiae deletion strains, locus YOL147C, strain pex11, stronger effect = lower value 0.0611 | S. cerevisiae deletion strains, locus YOR001W, strain rrp6, stronger effect = lower value 0.0775 | S. cerevisiae deletion strains, locus YOR061W, strain CKA2, stronger effect = lower value 0.0489 | S. cerevisiae deletion strains, locus YOR069W, strain VPS5, stronger effect = lower value 0.0494 | S. cerevisiae deletion strains, locus YOR070C, strain gyp1, stronger effect = lower value 0.0633 | S. cerevisiae deletion strains, locus YOR080W, strain dia2, stronger effect = lower value 0.0687 | S. cerevisiae deletion strains, locus YOR083W, strain WHI5 (second series), stronger effect = lower value 0.081 | S. cerevisiae deletion strains, locus YOR083W, strain WHI5, stronger effect = lower value 0.0703 | S. cerevisiae deletion strains, locus YOR106W, strain vam3, stronger effect = lower value 0.065 | S. cerevisiae deletion strains, locus YOR136W, strain idh2, stronger effect = lower value 0.0784 | S. cerevisiae deletion strains, locus YOR144C, strain elg1, stronger effect = lower value 0.0641 | S. cerevisiae deletion strains, locus YOR184W, strain ser1, stronger effect = lower value 0.0725 | S. cerevisiae deletion strains, locus YOR265W, strain rbl2, stronger effect = lower value 0.0616 | S. cerevisiae deletion strains, locus YOR270C, strain vph1, stronger effect = lower value 0.0961 | S. cerevisiae deletion strains, locus YOR290C, strain snf2, stronger effect = lower value 0.0714 | S. cerevisiae deletion strains, locus YOR316C, strain cot1, stronger effect = lower value 0.066 | S. cerevisiae deletion strains, locus YPL051W, strain arl3, stronger effect = lower value 0.0687 | S. cerevisiae deletion strains, locus YPL055C, strain LGE1, stronger effect = lower value 0.0706 and 0.0896 | S. cerevisiae deletion strains, locus YPL078C, strain atp4, stronger effect = lower value 0.0678 | S. cerevisiae deletion strains, locus YPL106C, strain sse1, stronger effect = lower value 0.111 | S. cerevisiae deletion strains, locus YPL240C, strain hsp82, stronger effect = lower value 0.0603 | S. cerevisiae deletion strains, locus YPL241C, strain CIN2, stronger effect = lower value 0.0524 and 0.0485 | S. cerevisiae deletion strains, locus YPR119W, strain clb2, stronger effect = lower value 0.0709 | S. cerevisiae deletion strains, locus YPR141C, strain kar3, stronger effect = lower value 0.0821 | S. cerevisiae deletion strains, locus YPR163C, strain tif3, stronger effect = lower value 0.0791 | S. cerevisiae deletion strains, locus YPR167C, strain met16, stronger effect = lower value 0.0671 | S. cerevisiae deletion strains, strain wtn01, stronger effect = lower value 0.0664 | S. cerevisiae strains, strain wild type, stronger effect = lower value 0.0519
